Measurements reported in PubChem BioAssay (NCI).
About 83,000 compounds went through this panel and 20% of them were active in at least one assay; those are over-represented in the sample as a whole.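 Step 1: grow cells in 96-well plates. Step 2: add test compound at a single concentration. Step 3: incubate 48 h. Step 4: record percent growth.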 The source made the active and inactive calls. The calls were made as follows: active = growth percent below 10; inactive = the rest. Where a SMILES comes first, the peptide text is derived from it. Bridges are numbered along the chain shown (N, C = ends). [ ]: non-standard residue; d: D form. The star is where a group is joined. ξ: configuration not given here. ξNMePhe(4-NMe2) = CNC(Cc1ccc(N(C)C)cc1)C(=O)O; Picolinoyl(3-OH) = O=C(c1ncccc1O)*; ξPip(4-oxo) = O=C1CCNC(C(=O)O)C1; Phg = N[CH](C(=O)O)c1ccccc1; Abu = CC[CH](N)C(=O)O

Each molecule was assayed on SK-MEL-2 melanoma (assay: NCI-60 one-dose screen, 48 h (100 = growth as untreated, 0 = no growth, -100 = all killed)). Conditions: 10 µM.
For `CO[C@H]1C[C@@H]2CC[C@@H](C)[C@@](O)(O2)C(=O)C(=O)N2CCCC[C@H]2C(=O)O[C@H]([C@H](C)C[C@@H]2CC[C@@H](O)[C@H](OC)C2)CC(=O)[C@H](C)C=C(C)[C@@H](O)[C@@H](OC)C(=O)[C@H](C)C[C@H](C)/C=C/C=C/C=C1C`, the growth was 75.8% (inactive). With `C/C(O)=C(\C=N\C(N)=S)C(=O)Nc1ccccc1` the growth was 107% (inactive). For `CCS(=O)(=O)c1cc(=O)[nH]c(=O)[nH]1`, the growth was 101% (inactive). With `CCCNC(=O)c1ccc(S(N)(=O)=O)cc1` the growth was 120% (inactive). `CC(C)(O)C#CC#CC(C)(C)O` was tested, and the growth was 103% (inactive). In the case of `CCC1NC(=O)C(NC(=O)c2ncccc2O)C(C)OC(=O)C(c2ccccc2)NC(=O)C2CC(=O)CCN2C(=O)C(Cc2ccc(N(C)C)cc2)N(C)C(=O)C2CCCN2C1=O` (configuration not stated) (tested in a mixture with another compound) ({Picolinoyl(3-OH)}-T[Abu]P[ξNMePhe(4-NMe2)][ξPip(4-oxo)][Phg]; ester 1-C; configuration not given here), the growth was 95.9% (inactive). For `NNc1ccccc1C(=O)O`, the growth was 102% (inactive). In the case of `[O-][N+](=Nc1cccc(Cl)c1)c1cccc(Cl)c1`, the growth was 112% (inactive). `O=C(O)C(O)c1ccccc1` (configuration not stated) was tested, and the growth was 104% (inactive). `CC(=O)Nc1ccc(NC(C)=O)c2c1C(=O)c1ccccc1C2=O` was tested, and the growth was 103% (inactive). In the case of `COc1cc2c3c(n(C)c(=O)c2cc1OC)-c1cc2c(cc1C3=O)OCO2`, the growth was 113% (inactive). `CCN(CC)CCCC(C)Nc1ccnc(/C=C/c2ccc(Cl)cc2)c1` (configuration not stated) was tested, and the growth was -69.4% (active). With `O=C1c2ccccc2C(=O)c2c1ccc(C(=O)O)c2[N+](=O)[O-]` the growth was 119% (inactive). In the case of `O=[N+]([O-])c1ccccc1N=Nc1ccc(O)cc1O`, the growth was 134% (inactive). `O=C1C=C(O)C(=O)C=C1O` was tested, and the growth was 107% (inactive). `N#CCCN(CCCN1CCOCC1)CN1C(=O)c2ccccc2C1=O` was tested, and the growth was 118% (inactive). For `C/C=C/CC(C)C(O)C1C(=O)NC(CC)C(=O)N(C)CC(=O)N(C)C(CC(C)C)C(=O)NC(C(C)C)C(=O)N(C)C(CC(C)C)C(=O)NC(C)C(=O)NC(C)C(=O)N(C)C(CC(C)C)C(=O)N(C)C(CC(C)C)C(=O)N(C)C(C(C)C)C(=O)N1C` (configuration not stated), the growth was -36.5% (active). With `Cc1cc(=O)cc(C)n1-c1ccccc1` the growth was 104% (inactive).

Each molecule was assayed on EKVX NSCLC in the same assay as above. Conditions: 10 µM.
In the case of `CC1=CC(=O)c2ccccc2C1=O`, the growth was 114% (inactive). For `CCOC(=O)C(O)C(O)C(=O)OCC` (configuration not stated), the growth was 111% (inactive). With `Oc1ccc(Cc2ccccc2)c2cccnc12` the growth was 28.3% (inactive). In the case of `CC1CCCC(CC(N)=O)CC1` (configuration not stated), the growth was 107% (inactive). With `COc1cc(C(N)=O)cc(OC)c1OC` the growth was 102% (inactive). For `Cc1ccc(/C(C#N)=C/c2ccc3c(c2)OCO3)cc1`, the growth was 87.3% (inactive). With `O=C(O)C(Cc1ccccc1)C(=O)O` the growth was 106% (inactive). For `O=C1N(C[P+](c2ccccc2)(c2ccccc2)c2ccccc2)CCCN1C[P+](c1ccccc1)(c1ccccc1)c1ccccc1`, the growth was 97% (inactive). `N/N=C(/Cc1ccccc1)NNC(N)=S` was tested, and the growth was 91.9% (inactive). `COc1ccc(C)cc1OC` was tested, and the growth was 108% (inactive). With `O=[N+]([O-])c1cccc(N=Nc2ccc(O)cc2O)c1` the growth was 69.9% (inactive). For `CC1=NN(c2ccccc2)C(=O)/C1=C\N1CC(=O)NC1=S`, the growth was 105% (inactive). `CC1(O)CCCCC1O` (configuration not stated) was tested, and the growth was 114% (inactive). For `CC1(C)/C(=C\CO)C2CCC1C2` (configuration not stated), the growth was 113% (inactive). In the case of `CCCCCCCCCCCCCCCCC1CC(=O)OC1=O` (configuration not stated), the growth was 96.9% (inactive). `S=c1nn[nH]c2ccccc12` was tested, and the growth was 117% (inactive). With `NC(=O)NC(=O)c1ccc(Cl)cc1` the growth was 101% (inactive). In the case of `CC1=C(/C=C/C(C)=C/C=C/C(C)=C/CO)C(C)(C)CCC1`, the growth was 108% (inactive). `Cn1cnc2nc(Cl)nc(Cl)c21` was tested, and the growth was 104% (inactive). In the case of `CC1(C)N=C(N)N=C(N)N1c1ccc(Cl)cc1`, the growth was 48.4% (inactive). For `O=C(/C=C\c1ccc(O)cc1)c1ccccc1`, the growth was 91.3% (inactive). For `CO[C@H]1C[C@@H]2CC[C@@H](C)[C@@](O)(O2)C(=O)C(=O)N2CCCC[C@H]2C(=O)O[C@H]([C@H](C)C[C@@H]2CC[C@@H](O)[C@H](OC)C2)CC(=O)[C@H](C)C=C(C)[C@@H](O)[C@@H](OC)C(=O)[C@H](C)C[C@H](C)/C=C/C=C/C=C1C`, the growth was 36.5% (inactive). With `C/C(O)=C(\C=N\C(N)=S)C(=O)Nc1ccccc1` the growth was 106% (inactive). For `CCS(=O)(=O)c1cc(=O)[nH]c(=O)[nH]1`, the growth was 91.4% (inactive). With `CCCNC(=O)c1ccc(S(N)(=O)=O)cc1` the growth was 112% (inactive). In the case of `CC(C)(O)C#CC#CC(C)(C)O`, the growth was 99.5% (inactive). `CCC1NC(=O)C(NC(=O)c2ncccc2O)C(C)OC(=O)C(c2ccccc2)NC(=O)C2CC(=O)CCN2C(=O)C(Cc2ccc(N(C)C)cc2)N(C)C(=O)C2CCCN2C1=O` (configuration not stated) (tested in a mixture with another compound) ({Picolinoyl(3-OH)}-T[Abu]P[ξNMePhe(4-NMe2)][ξPip(4-oxo)][Phg]; ester 1-C; configuration not given here) was tested, and the growth was 41% (inactive). With `NNc1ccccc1C(=O)O` the growth was 116% (inactive). In the case of `[O-][N+](=Nc1cccc(Cl)c1)c1cccc(Cl)c1`, the growth was 88.8% (inactive). With `O=C(O)C(O)c1ccccc1` (configuration not stated) the growth was 99.9% (inactive). With `CC(=O)Nc1ccc(NC(C)=O)c2c1C(=O)c1ccccc1C2=O` the growth was 73.5% (inactive). In the case of `COc1cc2c3c(n(C)c(=O)c2cc1OC)-c1cc2c(cc1C3=O)OCO2`, the growth was 94.2% (inactive). With `CCN(CC)CCCC(C)Nc1ccnc(/C=C/c2ccc(Cl)cc2)c1` (configuration not stated) the growth was 50.5% (inactive). With `O=C1c2ccccc2C(=O)c2c1ccc(C(=O)O)c2[N+](=O)[O-]` the growth was 109% (inactive). With `O=[N+]([O-])c1ccccc1N=Nc1ccc(O)cc1O` the growth was 116% (inactive). `O=C1C=C(O)C(=O)C=C1O` was tested, and the growth was 102% (inactive). In the case of `N#CCCN(CCCN1CCOCC1)CN1C(=O)c2ccccc2C1=O`, the growth was 107% (inactive). With `C/C=C/CC(C)C(O)C1C(=O)NC(CC)C(=O)N(C)CC(=O)N(C)C(CC(C)C)C(=O)NC(C(C)C)C(=O)N(C)C(CC(C)C)C(=O)NC(C)C(=O)NC(C)C(=O)N(C)C(CC(C)C)C(=O)N(C)C(CC(C)C)C(=O)N(C)C(C(C)C)C(=O)N1C` (configuration not stated) the growth was 26.7% (inactive). In the case of `Cc1cc(=O)cc(C)n1-c1ccccc1`, the growth was 107% (inactive).
